Measured values as given in PubChem BioAssay (NCI).
The panel holds about 79,000 compounds, 15% with a hit somewhere; the sample as a whole holds those more often. Values without a mark were called inactive. Calls of active or inactive are those of the source. Rule as the data show it: active = growth inhibition above about 70%; inactive = the rest.

experiment: NCI Yeast Anticancer Drug Screen. Data for the sgs1 mgt1 strain (AID 161);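 also: 0% = growth of cultures given vehicle only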; conditions: S. cerevisiae sgs1 mgt1 strain, at 5.0 µM (retest, dose inferred, filed as 0.5), active compounds read high
How it was run: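 Inhibition of yeast growth, normalised to vehicle-treated controls, is reported for a strain bearing genetic alterations in DNA damage repair.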

Row | SMILES | growth inhibition
1 | O=C1c2ccccc2C(=O)c2sc(Nc3cc(Cl)ccc3Cl)nc21 | 67%
2 | OCC(c1ccccc1)c1ccccc1 | 41%
3 | CN(C)c1nc(=NCc2ccco2)ss1 | 25%
4 | C/C=C\C=N\NC(N)=S | 3%
5 | O=C(/C=N/O)c1c(-c2ccccc2)[nH]c(-c2ccccc2)c1-c1ccccc1 | 7%
6 | Cc1c2ccccc2c(CO)c2cc(F)c3ccccc3c12 | 97% (active)
7 | O=C(O)Cc1cccc2c(=O)c3cccc([N+](=O)[O-])c3[nH]c12 | 24%
8 | Cc1ccc(SC2=C(N(C)C)C(=O)c3ccccc3C2=O)cc1 | -1%
9 | O=C1C(Cl)=C(Cl)C(=O)c2cc(Cl)c(Cl)cc21 | 65%
10 | CC1=C(C2CO2)C(=O)C(C)=C(C2CO2)C1=O (stereo not drawn) | 43%
11 | CCc1cc(CC)c(-c2ccco2)c(COC(=O)NC)c1 | -4%
12 | COC(=O)C(=O)N(c1cc(C)ccc1C)c1cc(C)ccc1C | 0%
13 | COC1=CC(=O)c2c(O)c3c(c(O)c2C1=O)C=C(C)OC3O (stereo not drawn) | -27%
14 | O=[N+]([O-])c1ccccc1NCCO | -2%
15 | CCCCCCCCCCCCCCCC[N+](C)(C)CC(=O)O | 19%
16 | S=C(SSSSC(=S)N1CCCCC1)N1CCCCC1 | 39%
17 | COC(O)C12OC3CO[Si](C(C)C)(C(C)C)O[Si](C(C)C)(C(C)C)OC3C1Oc1nc(=O)ccn12 (stereo not drawn) | -25%
18 | O=C(O)c1ccccc1C(c1ccccc1)c1ccccc1 | 26%
